This is a sample that favours compounds with a hit; in the whole collection about 1.6% have one here.
KCNQ2 pot – enhances the rat KCNQ2 potassium channel; O88943; CHO-K1 KCNQ2, FluxOR thallium flux fluorescence; stronger effect = higher value; B-score at 10 µM; 310,000 tested, 0.54% active; AID 2239;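 active = fluorescence ratio B-score at least 3 SD of library B-scores, with initial fluorescence B-score within 3 of them, cut at about 5.3 in these data; same plate scores as AID 2156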;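 note: B-score of peak minus minimum over baseline fluorescence ratio after K+ and Tl+ stimulus; positive B-score means potentiation of KCNQ2 with more thallium influx and brighter signal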
Target sequence (O88943 whole entry, looked up): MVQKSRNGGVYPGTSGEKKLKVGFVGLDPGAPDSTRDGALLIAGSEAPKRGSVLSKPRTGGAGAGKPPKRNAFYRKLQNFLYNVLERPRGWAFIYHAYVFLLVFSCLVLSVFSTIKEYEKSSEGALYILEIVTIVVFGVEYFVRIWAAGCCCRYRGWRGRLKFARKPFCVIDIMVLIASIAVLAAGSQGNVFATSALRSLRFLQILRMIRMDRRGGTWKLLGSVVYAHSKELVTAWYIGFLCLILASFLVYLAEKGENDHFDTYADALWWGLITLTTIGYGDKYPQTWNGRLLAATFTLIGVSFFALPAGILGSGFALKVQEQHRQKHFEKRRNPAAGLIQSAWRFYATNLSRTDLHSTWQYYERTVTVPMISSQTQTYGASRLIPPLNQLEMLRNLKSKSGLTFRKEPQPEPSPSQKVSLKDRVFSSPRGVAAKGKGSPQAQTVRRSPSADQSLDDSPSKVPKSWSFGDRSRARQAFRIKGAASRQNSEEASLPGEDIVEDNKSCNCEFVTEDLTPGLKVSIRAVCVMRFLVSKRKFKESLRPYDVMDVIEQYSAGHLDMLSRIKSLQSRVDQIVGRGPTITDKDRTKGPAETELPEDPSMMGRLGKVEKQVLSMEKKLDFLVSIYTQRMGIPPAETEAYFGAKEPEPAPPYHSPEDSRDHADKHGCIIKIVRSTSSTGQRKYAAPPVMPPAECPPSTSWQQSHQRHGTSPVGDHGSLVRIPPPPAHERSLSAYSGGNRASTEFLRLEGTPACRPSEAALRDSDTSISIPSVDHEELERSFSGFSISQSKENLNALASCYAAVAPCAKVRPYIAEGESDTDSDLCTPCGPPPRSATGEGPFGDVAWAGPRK
KCNQ2 block – blocks the rat KCNQ2 potassium channel. CHO-K1 KCNQ2, FluxOR thallium flux, 20 min; stronger effect = lower value. B-score at 10 µM. 310,000 tested, 1.1% active;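 active = fluorescence ratio B-score at most minus 3 library SDs, with starting brightness B-score within 2 library SDs, cut at about -5.5 in these data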
KCNQ2 block conf – confirmation of rat KCNQ2 potassium channel inhibitors. shares compounds with KCNQ2 block. KCNQ2-expressing cells, thallium flux, inhibition; stronger effect = lower value. AID 493025. activity change, negative = inhibition, % at 10 µM. 1,000 tested, 57% active
KCNQ1 spec – selectivity of KCNQ2 inhibitors against human KCNQ1; shares compounds with KCNQ2 block; activity change, negative = inhibition, % at 10 µM; AID 493026; KCNQ1-expressing cells, FluxOR thallium flux fluorescence; stronger effect = lower value; 1,000 tested, 15% active;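 active = activity change at least 3 SD of negative controls below their mean in both duplicate wells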;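 note: CHO cells stably transfected with KCNQ1 and depolarized by potassium stimulus; peak minus minimum fluorescence over baseline after thallium addition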
CHO parental ctr – KCNQ2 inhibitor counter-screen hit in parental CHO cells. activity change, % at 10 µM. 1,000 tested, 14% active. shares compounds with KCNQ2 block. AID 493029. thallium flux counter-screen; stronger effect = lower value
KCNQ2 inh confirm – confirmation of rat KCNQ2 potassium channel inhibitors; 550 tested, 49% active; shares compounds with KCNQ2 block; AID 588531; KCNQ2-expressing cells, automated patch clamp current; calls only at 10 µM
Large screens that a line does not name were inactive (follow-up assays come after a bar, where shown). Unless noted, the rule behind the calls is not given here.

COc1ccccc1NC(=O)c1cccc2c(Br)cccc12	none (no result: KCNQ2 pot)
CCNC1CCS(=O)(=O)C1 (stereo not drawn)	none (no result: KCNQ2 pot)
COc1cccc(CNc2ccc([N+](=O)[O-])c(NCC(=O)O)n2)c1	none
CCCCCCC1(C)NC(=S)N(c2ccccc2)N1 (stereo not drawn)	none (no result: KCNQ2 pot)
COc1ccc(Br)cc1CNC(=O)CN1C(=O)C(c2ccccc2)Oc2cccnc21 (stereo not drawn)	KCNQ2 block -7 | KCNQ2 block conf -26% | KCNQ1 spec inactive | CHO parental ctr inactive | KCNQ2 inh confirm active
COc1ccccc1N1CCN(S(=O)(=O)c2cc(Br)cnc2N)CC1	none (no result: KCNQ2 pot)
Cc1c(CCOC(=O)CC23CC4CC(CC(C4)C2)C3)sc[n+]1CC(=O)c1ccccc1	KCNQ2 block -8.5 | KCNQ2 block conf -20% | KCNQ1 spec inactive | CHO parental ctr inactive | KCNQ2 inh confirm active
Cc1[nH]c2ccccc2c1N=Nc1ccccc1C(=O)O	none
O=C(c1nc2ccc(Cl)cn2c1CN1CCC(O)CC1)N1CCc2ccccc2C1	none
COc1ccc(-c2cc(C(=O)N(C)Cc3ccc(F)cc3)c3ccccc3n2)cc1OC	KCNQ2 block -7.5 | KCNQ2 block conf -53% | KCNQ1 spec -48% | CHO parental ctr -56% | KCNQ2 inh confirm active
CCOC(=O)C(=O)Nc1ccccc1C(=O)NCc1ccccc1	none
Cc1ccc(C2C(C=Nc3c(C)n(C)n(-c4ccccc4)c3=O)=C(c3ccccc3)Oc3ccccc32)cc1 (stereo not drawn)	KCNQ2 block -11 | KCNQ2 block conf -24% | KCNQ1 spec inactive | CHO parental ctr inactive | KCNQ2 inh confirm inactive
Cc1cc(SCC(=O)c2cccs2)n2nc(C)c(-c3ccc(Cl)cc3)c2n1	none
CN(CC(=O)Nc1ccc([N+](=O)[O-])cc1Br)Cc1c(F)cccc1Cl	KCNQ2 block -11 | KCNQ2 block conf inactive | KCNQ1 spec inactive | CHO parental ctr inactive
Cc1ccc(-c2cc(C(=O)N3CCCCC3)c3ccccc3n2)cc1C	KCNQ2 block -9.31 | KCNQ2 block conf -36.5% | KCNQ1 spec inactive | CHO parental ctr inactive | KCNQ2 inh confirm active
Cc1ccccc1OCCNCC(C)O (stereo not drawn)	none (no result: KCNQ2 pot)
O=C(Nc1ccccc1N1CCCCC1)c1cc(S(=O)(=O)N2CCOCC2)ccc1Cl	KCNQ2 block -9 | KCNQ2 block conf -28.5% | KCNQ1 spec inactive | CHO parental ctr inactive | KCNQ2 inh confirm active
Cc1cccc(N2C(=O)/C(=C\c3ccc(C(=O)O)cc3)c3ccccc3C2=O)c1	KCNQ2 block -9.14 | KCNQ2 block conf -19.5% | KCNQ1 spec inactive | CHO parental ctr inactive | KCNQ2 inh confirm inactive
CCC(=O)c1cn(/C(=C\C(=O)OC(C)(C)C)CCC(OC)OC)cc1CC	none (no result: KCNQ2 pot)
CCNC(=O)C(=O)NCC1OCCCN1S(=O)(=O)c1cccs1 (stereo not drawn)	none
Cc1cc(CN(C)C)c(O)c(C2(C)CCCCC2)c1	KCNQ2 block -9.1 | KCNQ2 block conf inactive | KCNQ1 spec inactive | CHO parental ctr inactive
Cc1c(Cl)ccc2c(C(=O)NCCN3CCCCC3)cc(-c3ccccn3)nc12	none (no result: KCNQ2 pot)
COc1ccccc1C(=O)Nc1ccncc1	none (no result: KCNQ2 pot)
CCC(CC)C(=O)N(CCc1ccc(OC)cc1)Cc1nc2ccccc2c(=O)[nH]1	KCNQ2 block -9.5 | KCNQ2 block conf -30% | KCNQ1 spec inactive | CHO parental ctr inactive | KCNQ2 inh confirm active
C=C(C)Cn1c(-c2ccncc2)n[nH]c1=S	none
C=CCn1c(=O)c(C(=O)NC(C)c2ccccc2)c(O)c2ccccc21 (stereo not drawn)	KCNQ2 block -8.2 | KCNQ2 block conf -30% | KCNQ1 spec inactive | CHO parental ctr inactive | KCNQ2 inh confirm inactive
CN(C)C(CNc1ncnc2sccc12)c1cccs1 (stereo not drawn)	none
CCOC(=O)N1CCC(N(CCOC)C(=O)Nc2ccc(Cl)c(Cl)c2)CC1	KCNQ2 block -9.4 | KCNQ2 block conf -25% | KCNQ1 spec inactive | CHO parental ctr inactive
OC(COC(c1ccc(Cl)cc1)c1ccc(Cl)cc1)CN1CCc2ccccc2C1 (stereo not drawn)	none (no result: KCNQ2 pot)
C=CC[C@H]1CC(C)=C[C@H](CC=C)N1C(=O)c1cc(COc2ccccc2SC)on1	KCNQ2 block -5.6
Cc1ccc2c(c1)N(CCCC(=O)NCCCN1CCCCC1)C(=O)CO2	none
Brc1ccc(CNCc2cccs2)cc1	none (no result: KCNQ2 pot)
Fc1ccc(-c2nnc(SCc3cccnc3)o2)cc1	none
CC(C)Cc1nnc(NC(=O)CCC(=O)N2CCN(Cc3ccc(Cl)cc3)CC2)s1	none
Cc1cc(-c2nnc(-c3ccccc3)c(-c3ccccc3)n2)c(C)o1	KCNQ2 block -9.9 | KCNQ2 block conf inactive | KCNQ1 spec inactive | CHO parental ctr inactive
Cc1cc(C(F)F)n2ncc(C(=O)N3CCc4ccccc4C3)c2n1	none
Cc1ccc(CNCC(O)(c2ccc(F)cc2)c2ccc(F)cc2)cc1	none (no result: KCNQ2 pot)
Cc1cccc(/C(N)=N/OC(=O)N2c3ccccc3Sc3ccccc32)c1	KCNQ2 block -6.8 | KCNQ2 block conf inactive | KCNQ1 spec inactive | CHO parental ctr inactive
CCOC(=O)C1CCN(S(=O)(=O)c2ccc(C)c(C)c2)CC1	none
NC1=C(c2ccccc2)C(=O)NC1=O	none (no result: KCNQ2 pot)
CCOC(=O)c1n[nH]c2ccccc12	none
O=c1oc(-c2ccccc2)nc2c1C1(CCCCC1)Cc1ccccc1-2	KCNQ2 block -8.7 | KCNQ2 block conf inactive | KCNQ1 spec inactive | CHO parental ctr inactive
COc1cccc(N=C2CC(C)(C)CC(=O)/C2=C(/O)c2ccccc2)c1	none (no result: KCNQ2 pot)
Cc1ccc(S(=O)(=O)N2CCOC2CNC(=O)C(=O)NCc2ccccn2)cc1 (stereo not drawn)	none
CSCCC(NC(=O)c1ccccc1Br)C(=O)N1CCCCCCC1 (stereo not drawn)	KCNQ2 block -9.6 | KCNQ2 block conf -29% | KCNQ1 spec inactive | CHO parental ctr inactive | KCNQ2 inh confirm active
COc1ccc(Cn2nnnc2C(C(C)C)N(Cc2ccco2)Cc2cccs2)cc1 (stereo not drawn)	none (no result: KCNQ2 pot)
Cc1ccc(OCC(=O)N/N=C\c2ccncc2)c(C)c1	none
Cc1csc2ncc(C(=O)NC(C)c3ccccc3)c(=O)n12 (stereo not drawn)	none (no result: KCNQ2 pot)
CCOc1cc(C(=O)OCC(=O)N(C)c2ccccc2)cc(OCC)c1OCC	none (no result: KCNQ2 pot)
CC(C)N(C(=O)Cn1c(=O)oc2ccccc21)c1ccccc1	none
Cc1ccc(C)c(OCc2cc(C(=O)N3CCN(c4ccccc4C)CC3C)no2)c1 (stereo not drawn)	none (no result: KCNQ2 pot)
Cc1cc(C)c2c(NC(=O)CCl)nn(C)c2n1	none
O=C(COC(=O)C1(c2ccc(Cl)cc2)CCCC1)Nc1ncc(C(F)(F)F)cc1Cl	none (no result: KCNQ2 pot)
CC(NC(=O)/C(C#N)=C/c1ccc(OCC(=O)O)cc1)c1ccccc1 (stereo not drawn)	none (no result: KCNQ2 pot)
C=CCC1(CC=C)CCCN1C(=O)C1CCC(=O)N(CCc2ccc(Cl)cc2)C1 (stereo not drawn)	KCNQ2 block -8.2 | KCNQ2 block conf -29% | KCNQ1 spec inactive | CHO parental ctr inactive | KCNQ2 inh confirm active
O=C(CCNc1cccc(F)c1)c1cccc([N+](=O)[O-])c1	KCNQ2 block -6.71 | KCNQ2 block conf inactive | KCNQ1 spec inactive | CHO parental ctr inactive
CC(C)N(C(=O)c1nn(C)c2c1CSc1ccccc1-2)C1CCCCC1	KCNQ2 block -8.7 | KCNQ2 block conf -26% | KCNQ1 spec inactive | CHO parental ctr inactive | KCNQ2 inh confirm inactive
COC(=O)c1cn(NC(=O)C2CCC(C)CC2)c(=O)c2ccccc12 (stereo not drawn)	none (no result: KCNQ2 pot)
O=C(Cc1coc2ccc3ccccc3c12)NCc1ccccc1	none
O=C(CSC1=NCCN1)NC(c1ccccc1)c1ccccc1	KCNQ2 block -9.7 | KCNQ2 block conf inactive | KCNQ1 spec inactive | CHO parental ctr inactive
COC(=O)c1sccc1NC(=O)c1cc(-c2cccc(C)c2)nc2ccccc12	none (no result: KCNQ2 pot)
CC1(C)C([N+](=O)[O-])C(c2ccc(Cl)cc2)NC(c2ccc(Cl)cc2)C1[N+](=O)[O-] (stereo not drawn)	none (no result: KCNQ2 pot)
NC(=O)[C@@H]1CCCN1Cc1nc(Cc2ccccc2Cl)no1	none
COc1cc([N+](=O)[O-])cc(/C=N/NC(=O)C(C)Nc2cccc3ccccc23)c1O (stereo not drawn)	none
